Compound activity from PubChem BioAssay.
HCMV antiviral – inhibitors of human cytomegalovirus | HFF cells, HCMV-luciferase reporter, 72 h; active compounds read low | activity change, negative = inhibition, % at 57.5 µM | 4.5% of 410,000 active; in the data active = activity change below about -60%; inconclusive = no clear call, values can overlap the other calls; inactive = above about -39%
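Screen run at 2 compound doses on HFFs infected with reporter HCMV, MOI 1 PFU/cell. Luciferase activity from cell lysates at 72 h post infection gave inhibition relative to buffer-only and Salinomycin wells.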
FMDV inh – foot and mouth disease virus antiviral activity; FMDV antiviral cell-based qHTS; Potency, µM (top dose mostly 57.9 µM), without a hit: at the highest dose activity change, negative = inhibition, hits mostly inhibitors; 1.2% of 410,000 active; AID 1159524; calls by dose curve; tested in HEK293T cells; also: read-out not given here; potency is read from the fitted curve at half-maximal effect; nearly all actives have a fitted effect of over 45% in size
Marburg entry inh – blocks Marburg virus binding to or entry into cells | Marburg virus pseudotyped entry inhibition, cell reporter | Potency, µM (titrated, usually from 37.8 µM), for inactives: top-dose activity change, negative = inhibition, hits mostly inhibitors | 1.8% of 300,000 active; calls by dose curve; tested in HEK293 cells; also: potency is read from the fitted curve at half-maximal effect
HCV inh – HCV inhibition; Huh7.5.1 HCVcc-Cre infection, luciferase reporter, 44 h; Potency, µM (titrated, usually from 41.8 µM), without a hit: at the top dose activity change, negative = inhibition, most hits filed as inhibitors; 3.4% of 340,000 active; AID 651820; active = well fitted inhibition curve with a large enough effect; inconclusive = small, poorly fitted or top-dose-only effect, or another doubt; inactive = no such curve, though single readings can be large or run the other way; also: potency is read from the fitted curve at half-maximal effect
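Reporter virus HCVcc-Cre (~0.5 moi) infects cells exposed to compound; seeding density 1,000 cells/well with 4 h settling beforehand. Luminescence, 15 sec read, taken 44 h post-infection following a 15 min RT substrate incubation.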
Lassa entry inh – Lassa virus entry inhibition | Lassa virus pseudotype entry inhibition, cell reporter | Potency, µM (series often up to 37.9 µM), inactives show at the highest dose activity change, negative = inhibition, hits mostly inhibitors | 1.2% of 300,000 active; calls by dose curve; tested in HEK293 cells; also: potency is read from the fitted curve at half-maximal effect; nearly all actives have a fitted effect of over 50% in size
Active calls of the source: *; u = inconclusive; x = no result shown; ! = not confirmed by another sample; [ ] = dose if it differs, or a comment. This is a sample that favours compounds with a hit; in the whole collection about 7.9% have one here. % is scaled to controls: 0 for no effect and ±100 for the full control effect.

SMILES	HCMV antiviral	FMDV inh	Marburg entry inh	HCV inh	Lassa entry inh
COc1ccc(C(=O)N2CCC3(CC2)c2ccccc2[C@@H](NC(=O)c2ccccn2)[C@@H]3OC)c(O)c1	x	47.0%	x	x	x
CCN(CC(=O)Nc1ccc2c(c1)OCO2)Cc1nc2ccccc2c(=O)[nH]1	-100.1*	10.4%	-6.2%[46.1 µM]	-14.4%	-9.4%
Clc1ccc(CN2C3=NCCN3c3ccccc32)cc1	13.3	0.0%	u	12.6µM*	-20.8%
CN(c1ccccc1)S(=O)(=O)c1cccc(NC(=O)Cc2n[nH]c(=O)c3ccccc23)c1	u	u	x	10µM*	x
CCCn1nc(C(=O)N2CCN(S(=O)(=O)c3ccc(C)c(C)c3)CC2)c2ccccc2c1=O	-10.7	u	x	14.1µM*	x
COc1ccc(-n2nc(C(=O)N3CCN(c4ccccc4OC)CC3)c3c4ccccc4n(C)c3c2=O)cc1Cl	19.3	-21.5%	20.6%[46.1 µM]	x	3.6%[46.1 µM]
CCN1CCN(c2cc(C(C)C)nc3c(-c4ccccc4)c(C)nn23)CC1	-92.7*	-20.3%	u	-89.2%	u
CCOc1ccc2nc(Cl)c(C3CC(c4ccc(C)cc4)=NN3C(=O)CCCC(=O)O)cc2c1 (stereo unspecified)	9.5	0.1%	-11.0%[46.1 µM]	x	-17.9%[46.1 µM]
O=C(C1CCCN(S(=O)(=O)c2cccc3nsnc23)C1)N1CCc2ccccc21 (stereo unspecified)	-10.7	25.1µM*	-17.4%	u	-2.3%
Cc1cnc(-n2ncc(C(=O)N(C)C3CCOC3)c2C)nc1-c1ccc(F)cc1 (stereo unspecified)	x	25.7%	x	x	x
CC(C)NC[C@@H](O)COc1cccc2[nH]ccc12	x	-4.7%	u	x	x
C=CCNC(=O)[C@H]1C=C(OC)C(=O)C[C@H]2c3ccccc3C[C@]12C	x	x	-22.5%[14.2 µM]	x	x
CCOc1ccc2c(c1)c(C(C)=O)c(C)n2-c1ccccc1	u	-20.0%	0.4%	11.2µM*	2.7%
CCC(=O)N1[C@@H]2c3ccc(C4=CCCCC4)c(=O)n3C[C@H]1[C@H](CO)[C@H]2C(=O)N[C@@H](C)c1ccccc1	-8.6	x	x	x	x
Cc1ccc(-c2nc3scc(CCNC(=O)Cc4ccc(Cl)cc4)n3n2)cc1	-20.6	-11.7%	x	x	-4.0%[46.1 µM]
CCc1ccccc1NC(=O)CSc1ncc(S(=O)(=O)c2ccc(C(C)C)cc2)c(N)n1	-28.9	u	x	x	-24.7%[46.1 µM]
CCn1cc(CN(C)S(=O)(=O)c2ccc3ccccc3c2)c(C)n1	-68.4*	u	u	7.94µM*	u
N#C/C(=C\c1coc2ccc(O)cc2c1=O)C(=O)Nc1nc2ccccc2s1	-73.1*	u	x	u	x
COCCn1nnnc1C(c1ccccn1)N1CCN(c2cccc(C)c2C)CC1 (stereo unspecified)	-5.6	u	-24.6%	0.6%	-28.2%
Cc1c(C(=O)N2CCCCC2)sc2ncnc(NCCc3ccccn3)c12	x	-17.9%	x	x	x
Cc1ccc(NC(=O)c2ccc(NC(=O)N3CCSc4ncccc43)cc2)c(Cl)c1	u	u	x	x	-6.9%[46.1 µM]
CC1CCN(CC(=O)N2CCCc3c2c(=O)oc2ccc(OCc4ccccc4)cc32)CC1	-9.2	u	7.08µM*	u	0.631µM*!
CCN(CC)S(=O)(=O)c1cccc(NC(=O)c2cccc(S(=O)(=O)N3CCCC3)c2)c1	-8.7	u	u	u	u
O=c1cc(CO)oc(C(Nc2ccccn2)c2ccccc2F)c1O (stereo unspecified)	10.4	-9.5%	x	5.2%	x
CCCN(CCC)C(=O)CC(c1ccccc1)c1cc(Br)ccc1O (stereo unspecified)	-20.9	u	u	u	2.0%
SMILES	HCMV antiviral	FMDV inh	Marburg entry inh	HCV inh	Lassa entry inh
COc1ccc2c(c1)[C@@H](NC(C)=O)[C@H](C)[C@@H](c1ccccc1)N2C(C)=O	-4.7	x	x	x	x
CC(Sc1ncnc2ccccc12)C(=O)Nc1ccc2c(c1)OCCO2 (stereo unspecified)	-72.6*	15.8µM*	u	12.6µM*	-22.7%
CC(Sc1cn(CCNC(=O)c2ccccc2F)c2ccccc12)c1ccccc1 (stereo unspecified)	-14.8	u	u	x	u
COc1ccc(CNCCCSc2nnnn2C)c(OC)c1	-0.7	6.6%	-2.7%[46.1 µM]	x	-1.0%[46.1 µM]
CCNc1ncc2nc(-c3ccc(F)cc3)c(=O)n(-c3ccc(OC)cc3)c2n1	x	-16.7%	x	x	x
CCOC(=O)c1cc([N+](=O)[O-])c([N+](=O)[O-])cc1NC(C)=O	-100.2*	u	u	u	-12.9%
COc1cccc(/C=N/Nc2cc(N3CCOCC3)ncn2)c1O	-99.2*	1.5%	u	u	u
CCCn1ncc(CN2CCC(C(=O)Nc3cccc(-c4cccc(F)c4)c3)CC2)c1C	-65.3*	-12.3%	2.51µM*	u	u
C=CCOC(=O)N[C@H](/C(C(=O)OC)=C(\C)NCc1ccccc1)c1cccc(OC)c1	x	x	-13.4%[14.2 µM]	x	x
Cc1ncoc1C(=O)N1CCOc2ccc(CN3CCC(Oc4cccnc4)CC3)cc2C1	x	-1.5%	x	x	x
CN1CCCC1CCNS(=O)(=O)c1ccc(Br)cc1 (stereo unspecified)	-15.7	-17.6%	u	10µM*	-9.9%
Cc1ccc(-n2ncc3c(N4CCN(Cc5ccccc5)CC4)ncnc32)cc1Cl	-31.7	12.6µM*	x	x	4.9%[46.1 µM]
O=C1[C@@H]2[C@@H]3C[C@@H]([C@H]4ON=C(c5ccc(Cl)cc5)[C@@H]34)[C@@H]2C(=O)N1c1ccc2c(c1)OCO2	-10.9	0.0%	u	6.1%	-13.3%
CCCSc1nsc(NC(=O)CCC)n1	-103.5*	3.3%	u	-5.8%	u
Cn1cccc1C1C=C(c2ccc(C(C)(C)C)cc2)Nc2ncnn21 (stereo unspecified)	-80.4*	-57.6%	x	u	x
COCCN1CCN(c2cc(-c3ccccc3)nc3cc(-c4cccc(F)c4)nn23)CC1	-18.5	14.1µM*	u	10µM*	u
Cc1ccccc1C(=O)c1c[nH]c(C(=O)N2CCN(c3ccccc3F)CC2)c1	-37.8	u	u	u	u
CN1CCN(Cc2ccc(OCc3ccccc3)cc2)CC1	-10.2	28.9%	u	5.62µM*	u
CSc1nnc(-c2sc3cc(C(F)(F)F)cnc3c2-c2ccccc2)n1C	u	-18.5%	1.58µM*	u	u
C/C(=N\NC(=O)c1ccc(CN2CCc3ccccc3C2)cc1)c1ccccc1O	-96.3*	22.4µM*	u	5.62µM*	-28.8%[46.1 µM]
COc1cccc(C2C(C(=O)/C=C/c3ccco3)=C(O)C(=O)N2CCN2CCOCC2)c1 (stereo unspecified)	-0.4	-4.5%	10.7%[46.1 µM]	-3.1%	18.9%[46.1 µM]
COc1cc(OC)c(OC)cc1/C=N/Nc1nc2ccccc2[nH]1	2.5	-8.5%	x	-8.2%	x
